The source of these data is PubChem BioAssay (NCATS).

A short description of assay [1]: qHTS drug screen for cell cycle checkpoint inhibitors in PARPi-resistant BRCA-mutant ovarian cancer cell lines. (AID 1963452; calls by dose curve). The following applies: PEO1/OlaR viability, CellTiter-Glo luminescence, 96 h, stronger effect = lower value. The procedure, abridged: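 PEO1, PEO4 and PEO1/OlaR ovarian cancer cells, 600 per well, exposed 96 h at 37C to a dilution series. Viability read by CellTiter-Glo luminescence, normalized to DMSO and empty wells; activity summarized as Z-AUC.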

Assay [2] can be described thus: qHTS profiling for inhibitors of Plasmodium falciparum proliferation (AID 504749).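 Also: 0% = DMSO vehicle and full inhibition = artemisinin control; nearly all actives have a fitted effect of over 60% in size.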 The settings on record: P. falciparum in erythrocytes, SYBR Green DNA, 72 h. The gist of the method:
(§1)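 SYBR Green fluorescence of parasite DNA, read after lysis and overnight dark incubation, measured growth over 72 h in erythrocyte culture at 0.3% parasitemia and 2.5% hematocrit. Data normalised to DMSO and 0.29 uM artemisinin, with plate-drift correction.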

For the next assay, the system named is 3D7. The assay is described as above. The settings on record: P. falciparum in erythrocytes, SYBR Green DNA, 72 h; series mostly up to 28.7 µM. The gist of the method:
as §1

The subject of a further assay is 7G8. Described as above. The settings on record: P. falciparum in erythrocytes, SYBR Green DNA, 72 h; series mostly up to 28.7 µM. The procedure, abridged: as §1
The subject of the next assay is AA1029. The description is as above. The following applies: P. falciparum in erythrocytes, SYBR Green DNA, 72 h; series mostly up to 28.7 µM. The gist of the method:
as §1

The test system of another assay is AS120. The description is as above. The following applies: P. falciparum in erythrocytes, SYBR Green DNA, 72 h; series mostly up to 28.7 µM. The gist of the method:
as §1

The test system of the next assay is ATS189. The assay is described as above. The following applies: P. falciparum in erythrocytes, SYBR Green DNA, 72 h; series mostly up to 28.7 µM. The gist of the method:
as §1

Another assay has as its system ATS95. The description is as above. The settings on record: P. falciparum in erythrocytes, SYBR Green DNA, 72 h; series mostly up to 28.7 µM. The gist of the method: as §1
Another assay has as its system C2A. The assay is described as above. The following applies: P. falciparum in erythrocytes, SYBR Green DNA, 72 h; series mostly up to 28.7 µM. The procedure, abridged: as §1
The next assay relates to CP185. The description is as above. The following applies: P. falciparum in erythrocytes, SYBR Green DNA, 72 h; series mostly up to 28.7 µM. The procedure, abridged: as §1
The subject of a further assay is CP191. The description is as above. The following applies: P. falciparum in erythrocytes, SYBR Green DNA, 72 h; series mostly up to 28.7 µM. The gist of the method: as §1
The test system of a further assay is CP192. The description is as above. The settings on record: P. falciparum in erythrocytes, SYBR Green DNA, 72 h; series mostly up to 28.7 µM. The procedure, abridged:
as §1

Another assay relates to CP194. The description is as above. The settings on record: P. falciparum in erythrocytes, SYBR Green DNA, 72 h; series mostly up to 28.7 µM. The procedure, abridged:
as §1

A further assay deals with CP201. Described as above. The settings on record: P. falciparum in erythrocytes, SYBR Green DNA, 72 h; series mostly up to 28.7 µM. The gist of the method:
as §1

Another assay has as its system CP203. The assay is described as above. The following applies: P. falciparum in erythrocytes, SYBR Green DNA, 72 h; series mostly up to 28.7 µM. The procedure, abridged: as §1
In the next assay the test system is CP211. Described as above. The following applies: P. falciparum in erythrocytes, SYBR Green DNA, 72 h; series mostly up to 28.7 µM. The procedure, abridged:
as §1

Another assay concerns CP215. Described as above. The following applies: P. falciparum in erythrocytes, SYBR Green DNA, 72 h; series mostly up to 28.7 µM. The procedure, abridged: as §1
The test system of a further assay is CP217. The assay is described as above. The settings on record: P. falciparum in erythrocytes, SYBR Green DNA, 72 h; series mostly up to 28.7 µM. The gist of the method: as §1
Where [3] appears, read: at 28.7 µM (top of the series), parasite line A.
Where [4] appears, read: at 28.7 µM (top of the series), parasite line B.

“And” between values parts separate entries of the source, which are not always exact repeats. Equal values may be shown once. Inconclusive results are not listed. The source made the active and inactive calls. Unless noted, calls follow the shape of the dose curve; as a rule, active = well fitted inhibition curve with a large enough effect; inconclusive = small, poorly fitted or top-dose-only effect; inactive = flat fitted curve, though single readings scatter.

Turning to `CC[C@H]1CN2CCc3cc(OC)c(OC)cc3[C@@H]2C[C@@H]1C[C@H]1NCCc2cc(OC)c(OC)cc21`, the Z-AUC was -0.485 (inactive) in assay [1], -0.835 in assay [1] (measured here: PEO1 parental Z-AUC) and -0.876 in [1] (measured here: PEO4 Z-AUC).

Take `O=C1OC(OC(=O)c2cccnc2Nc2cccc(C(F)(F)F)c2)c2ccccc21` (centres undefined): the activity, negative = inhibition in [2] (setting [3]) was -4.18% (inactive); in assay [2] (setting [4]), 2.45% (inactive). For the same molecule, the Potency result in the assay on 3D7, in the assay with 7G8, in the assay with AA1029, with AS120, in the assay with ATS189 and with ATS95 was “inactive” throughout. For the same molecule, the Potency result with C2A, with CP185, in the assay on CP191, with CP192, in the assay on CP194 and with CP201 was “inactive” each time. In addition, the Potency entry in the assay with CP203, in the assay on CP211, in the assay with CP215 and in the assay with CP217 was “inactive” each time.

As to `Cc1cc(O)cc2c1O[C@](C)(CCC[C@H](C)CCC[C@H](C)CCCC(C)C)CC2`, the activity, negative = inhibition in assay [2] (setting [3]) is -4.03% (inactive); in assay [2] (setting [4]), -6.42% (inactive). Besides, the Potency result in the assay with 3D7, with 7G8, in the assay with AA1029, in the assay with AS120, with ATS189 and with ATS95 was “inactive” throughout. Also, the Potency result in the assay on C2A, in the assay on CP185, with CP191, with CP192, with CP194 and with CP201 was “inactive” in each case. For the same molecule, the Potency result in the assay on CP203, in the assay on CP211 and with CP217 was “inactive” in each case.

Regarding `COc1ccc(S(=O)(=O)Nc2nnc(CC(C)C)s2)cc1`, the activity, negative = inhibition in assay [2] (setting [3]) was 3.77% (inactive) and -5.99% (inactive); in assay [2] (setting [4]), 15.9% (inactive) and -5.44% (inactive). Besides, the Potency entry with 3D7, in the assay with 7G8, with AA1029, in the assay on AS120, in the assay with ATS189 and in the assay on ATS95 was “inactive” each time. In addition, the Potency result in the assay with C2A, in the assay with CP185, in the assay on CP191, in the assay with CP192, in the assay on CP194 and in the assay with CP201 was “inactive” each time. Also, the Potency entry in the assay on CP203, in the assay on CP211, in the assay on CP215 and with CP217 was “inactive” each time.

For the molecule `CC1(C)CO[C@@H](CC(=O)O)CN1`, the activity, negative = inhibition in assay [2] (setting [3]) is 1.48% (inactive); in assay [2] (setting [4]), 5.08% (inactive). In addition, the Potency entry in the assay on 3D7, with 7G8, in the assay on AA1029, with AS120, in the assay on ATS189 and with ATS95 was “inactive” each time. The Potency entry in the assay with C2A, in the assay with CP185, with CP191, in the assay on CP192, in the assay on CP194 and in the assay with CP201 was “inactive” throughout. Moreover, the Potency result in the assay with CP203, in the assay with CP211, in the assay on CP215 and with CP217 was “inactive” in each case.

As to `CC1(C)OC(=O)NC1=O`, the results for the activity, negative = inhibition in assay [2] (setting [3]) and in assay [2] (setting [4]) were 17.2% (inactive) and 21.8% (inactive), respectively. In addition, the Potency entry in the assay on 3D7, in the assay with 7G8, with AA1029, in the assay on AS120, in the assay on ATS189 and in the assay on ATS95 was “inactive” each time. Further, the Potency entry in the assay on C2A, in the assay with CP185, in the assay on CP191, in the assay on CP192, with CP194 and in the assay with CP201 was “inactive” throughout. Besides, the Potency entry in the assay with CP203, in the assay on CP211 and in the assay with CP217 was “inactive” in each case.

`CCCCCCCCCCCCOS(=O)(=O)O`: the activity, negative = inhibition is 2.98% (inactive) in assay [2] (setting [3]) and -1.46% (inactive) in assay [2] (setting [4]). Further, the Potency result in the assay with 3D7, in the assay with 7G8, with AA1029, in the assay on AS120, in the assay on ATS189 and in the assay with ATS95 was “inactive” in each case. In addition, the Potency result with C2A, in the assay with CP185, in the assay on CP191, in the assay with CP192, in the assay with CP194 and with CP201 was “inactive” each time. Moreover, the Potency entry in the assay with CP211, in the assay with CP215 and with CP217 was “inactive” throughout.

On to `O=C(Oc1ccccc1C(=O)O)c1ccccc1O`, for which the values for the activity, negative = inhibition in [2] (setting [3]) and in assay [2] (setting [4]) were 0.597% (inactive) and 10.5% (inactive), respectively. For the same molecule, the Potency entry in the assay with 3D7, in the assay with 7G8, with AA1029, with AS120, in the assay on ATS189 and with ATS95 was “inactive” throughout. The Potency entry with C2A, with CP185, in the assay on CP191, with CP192, in the assay on CP194 and in the assay with CP201 was “inactive” throughout. For the same molecule, the Potency result in the assay with CP203, in the assay on CP211, in the assay on CP215 and in the assay with CP217 was “inactive” in each case.

`CC1(C)[C@@H]2CC[C@@]1(C)C(=O)C2`: the activity, negative = inhibition was 5.82% (inactive) in assay [2] (setting [3]) and 6.35% (inactive) in assay [2] (setting [4]). Further, the Potency result in the assay on 3D7, with 7G8, with AA1029, in the assay on AS120, in the assay with ATS189 and with ATS95 was “inactive” each time. For the same molecule, the Potency entry in the assay on C2A, in the assay with CP185, with CP191, with CP192, in the assay with CP194 and in the assay with CP201 was “inactive” each time. Further, the Potency entry in the assay with CP203, in the assay on CP211, in the assay with CP215 and with CP217 was “inactive” each time.

Regarding `CC(=O)Oc1ccc(C2(c3ccc(OC(C)=O)cc3)C(=O)Nc3ccccc32)cc1`, the activity, negative = inhibition is 5.01% (inactive) and 7.68% (inactive) in assay [2] (setting [3]); 2.92% (inactive) and 4.08% (inactive) in assay [2] (setting [4]). In addition, the Potency result in the assay on 3D7, with 7G8, with AA1029, in the assay with AS120, in the assay with ATS189 and with ATS95 was “inactive” throughout. The Potency entry in the assay with C2A, in the assay on CP185, in the assay on CP191, in the assay on CP192, with CP194 and in the assay with CP201 was “inactive” in each case. Further, the Potency entry in the assay with CP211, with CP215 and in the assay with CP217 was “inactive” each time.

In the case of `C[C@H](N)[C@H](O)c1cccc(O)c1`, the activity, negative = inhibition in assay [2] (at 12.8 µM (top of the series), parasite line A) was 4.05% (inactive); in assay [2] (at 12.8 µM (top of the series), parasite line B), -0.641% (inactive). Besides, the Potency entry in the assay on 3D7, in the assay on 7G8, in the assay on AA1029, in the assay on AS120, in the assay on ATS189 and in the assay on ATS95 was “inactive” each time. Also, the Potency result in the assay on C2A, in the assay on CP185, with CP191, in the assay on CP192, in the assay on CP194 and with CP201 was “inactive” each time. Also, the Potency entry with CP211, in the assay on CP215 and in the assay with CP217 was “inactive” each time.

`O=C(O)c1ccccc1-c1ccc(C(F)(F)F)cc1`: the results for the activity, negative = inhibition in assay [2] (setting [3]) and in assay [2] (setting [4]) were 11.3% (inactive) and 19.8% (inactive), respectively. Also, the Potency result in the assay with 3D7, with 7G8, in the assay with AA1029, in the assay with AS120, with ATS189 and in the assay on ATS95 was “inactive” each time. The Potency result with C2A, with CP185, in the assay on CP191, in the assay with CP192, with CP194 and with CP201 was “inactive” each time. Besides, the Potency entry in the assay with CP203, in the assay with CP211, with CP215 and in the assay on CP217 was “inactive” throughout.

With `CCN(CC)CCSC(=O)C(c1ccccc1)c1ccccc1`, the activity, negative = inhibition was 10.5% (inactive) and 6.38% (inactive) in assay [2] (setting [3]); -0.418% (inactive) and -7.05% (inactive) in [2] (setting [4]). For the same molecule, the Potency entry with 3D7, in the assay on 7G8, with AA1029, in the assay with AS120, in the assay on ATS189 and in the assay with ATS95 was “inactive” throughout. The Potency result with C2A, in the assay on CP185, in the assay with CP191, in the assay on CP192, with CP194 and in the assay on CP201 was “inactive” throughout. Besides, the Potency result in the assay on CP203, with CP211, with CP215 and in the assay with CP217 was “inactive” throughout.
